{"source": "PubChem BioAssay AID1159580", "about": "(chemical genetic matrix, 2015)", "assay": "chemical genetic growth profiling, strain panel (AID 1159580);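 also: tested at 20 µM; growth read once vehicle control cultures reached saturation at 30 °C; 1 = growth at the plate median or of vehicle wells; lower values mean less growth of the strain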", "conditions": "S. cerevisiae deletion strains, growth OD", "note": "About 2,000 (36%) of roughly 5,500 compounds were called active. Another 18% or so got no clear call; they are omitted. Some of the results follow. A number with no mark means an inactive call. Rule as the data show it: active = normalized growth mostly below about 0.91 (no sharp cut-off); inconclusive = no clear call, values can overlap the other calls; inactive = mostly above about 0.92.", "data": [{"smiles": "O=C(O)[C@@H](S)[C@@H](S)C(=O)O", "values": [{"measurement": "normalized growth", "setting": "locus YAL021C, strain ccr4, active compounds read low", "value": "0.545 (active)"}, {"measurement": "normalized growth", "setting": "locus YAL026C, strain drs2, active compounds read low", "value": "0.836 (active)"}, {"measurement": "normalized growth", "setting": "locus YAL030W, strain snc1, active compounds read low", "value": 0.975}, {"measurement": "normalized growth", "setting": "locus YBL061C, strain skt5, active compounds read low", "value": 0.967}, {"measurement": "normalized growth", "setting": "locus YBR009C, strain hhf1, active compounds read low", "value": "0.875 (active)"}, {"measurement": "normalized growth", "setting": "locus YBR023C, strain chs3, active compounds read low", "value": 0.962}, {"measurement": "normalized growth", "setting": "locus YBR171W, strain sec66, active compounds read low", "value": 0.976}, {"measurement": "normalized growth", "setting": "locus YBR231C, strain swc5, active compounds read low", "value": "0.887 (active)"}, {"measurement": "normalized growth", "setting": "locus YBR279W, strain paf1, active compounds read low", "value": "0.922 (active)"}, {"measurement": "normalized growth", "setting": "locus YCL011C, strain gbp2, active compounds read low", "value": 0.921}, {"measurement": "normalized growth", "setting": "locus YCL016C, strain dcc1, active compounds read low", "value": 0.945}, {"measurement": "normalized growth", "setting": "locus YCL061C, strain MRC1, active compounds read low", "value": 0.936}, {"measurement": "normalized growth", "setting": "locus YCL069W, strain vba3, active compounds read low", "value": 0.953}, {"measurement": "normalized growth", "setting": "locus YCR088W, strain abp1, active compounds read low", "value": 0.971}, {"measurement": "normalized growth", "setting": "locus YDL005C, strain med2, active compounds read low", "value": 1}, {"measurement": "normalized growth", "setting": "locus YDL040C, strain nat1, active compounds read low", "value": 0.971}, {"measurement": "normalized growth", "setting": "locus YDR001C, strain nth1, active compounds read low", "value": 0.971}, {"measurement": "normalized growth", "setting": "locus YDR069C, strain doa4, active compounds read low", "value": "0.681 (active)"}, {"measurement": "normalized growth", "setting": "locus YDR137W, strain rgp1, active compounds read low", "value": "0.73 (active)"}, {"measurement": "normalized growth", "setting": "locus YDR159W, strain sac3, active compounds read low", "value": 0.91}, {"measurement": "normalized growth", "setting": "locus YDR195W, strain ref2", "value": 1.01}, {"measurement": "normalized growth", "setting": "locus YDR297W, strain sur2, active compounds read low", "value": 0.975}, {"measurement": "normalized growth", "setting": "locus YDR334W, strain swr1, active compounds read low", "value": 0.958}, {"measurement": "normalized growth", "setting": "locus YDR335W, strain msn5, active compounds read low", "value": "0.911 (active)"}, {"measurement": "normalized growth", "setting": "locus YDR392W, strain spt3, active compounds read low", "value": "0.532 (active)"}, {"measurement": "normalized growth", "setting": "locus YEL003W, strain gim4, active compounds read low", "value": 0.962}, {"measurement": "normalized growth", "setting": "locus YEL037C, strain rad23, active compounds read low", "value": 0.953}, {"measurement": "normalized growth", "setting": "locus YEL061C, strain CIN8 (second series), active compounds read low", "value": 0.977}, {"measurement": "normalized growth", "setting": "locus YER015W, strain faa2, active compounds read low", "value": 0.958}, {"measurement": "normalized growth", "setting": "locus YER016W, strain bim1, active compounds read low", "value": 0.952}, {"measurement": "normalized growth", "setting": "locus YER111C, strain swi4, active compounds read low", "value": 0.965}, {"measurement": "normalized growth", "setting": "locus YER155C, strain BEM2 (second series), active compounds read low", "value": "0.662 (active)"}, {"measurement": "normalized growth", "setting": "locus YFR010W, strain ubp6, active compounds read low", "value": "0.828 (active)"}, {"measurement": "normalized growth", "setting": "locus YGL167C, strain pmr1, active compounds read low", "value": 0.976}, {"measurement": "normalized growth", "setting": "locus YGL173C, strain kem1, active compounds read low", "value": "0.892 (active)"}, {"measurement": "normalized growth", "setting": "locus YGL227W, strain vid30, active compounds read low", "value": 0.978}, {"measurement": "normalized growth", "setting": "locus YGL240W, strain doc1, active compounds read low", "value": "0.886 (active)"}, {"measurement": "normalized growth", "setting": "locus YGL253W, strain hxk2, active compounds read low", "value": "0.678 (active)"}, {"measurement": "normalized growth", "setting": "locus YHR013C, strain ard1, active compounds read low", "value": "0.533 (active)"}, {"measurement": "normalized growth", "setting": "locus YHR027C, strain rpn1, active compounds read low", "value": "0.885 (active)"}, {"measurement": "normalized growth", "setting": "locus YHR030C, strain SLT2, active compounds read low", "value": "0.337 (active)"}, {"measurement": "normalized growth", "setting": "locus YHR079C, strain IRE1, active compounds read low", "value": "0.426 (active)"}, {"measurement": "normalized growth", "setting": "locus YHR142W, strain chs7, active compounds read low", "value": 0.937}, {"measurement": "normalized growth", "setting": "locus YJL092W, strain hpr5, active compounds read low", "value": 0.932}, {"measurement": "normalized growth", "setting": "locus YJL095W, strain BCK1 (second series), active compounds read low", "value": 0.973}, {"measurement": "normalized growth", "setting": "locus YJL095W, strain BCK1, active compounds read low", "value": "0.413 (active)"}, {"measurement": "normalized growth", "setting": "locus YJL115W, strain asf1, active compounds read low", "value": 0.969}, {"measurement": "normalized growth", "setting": "locus YJL129C, strain trk1, active compounds read low", "value": 0.982}, {"measurement": "normalized growth", "setting": "locus YJL154C, strain vps35, active compounds read low", "value": 0.979}, {"measurement": "normalized growth", "setting": "locus YJL164C, strain tpk1, active compounds read low", "value": 0.966}, {"measurement": "normalized growth", "setting": "locus YJL166W, strain qcr8, active compounds read low", "value": "0.859 (active)"}, {"measurement": "normalized growth", "setting": "locus YJL187C, strain SWE1, active compounds read low", "value": 0.979}, {"measurement": "normalized growth", "setting": "locus YJR066W, strain TOR1, active compounds read low", "value": "0.417 (active)"}, {"measurement": "normalized growth", "setting": "locus YKL160W, strain elf1, active compounds read low", "value": 0.974}, {"measurement": "normalized growth", "setting": "locus YKR026C, strain gcn3, active compounds read low", "value": 0.978}, {"measurement": "normalized growth", "setting": "locus YKR091W, strain srl3, active compounds read low", "value": 0.977}, {"measurement": "normalized growth", "setting": "locus YLL001W, strain dnm1, active compounds read low", "value": "0.888 (active)"}, {"measurement": "normalized growth", "setting": "locus YLL026W, active compounds read low", "value": 0.932}, {"measurement": "normalized growth", "setting": "locus YLL041C, strain sdh2, active compounds read low", "value": 0.978}, {"measurement": "normalized growth", "setting": "locus YLR027C, strain aat2, active compounds read low", "value": 0.938}, {"measurement": "normalized growth", "setting": "locus YLR113W, strain HOG1, active compounds read low", "value": "0.443 (active)"}, {"measurement": "normalized growth", "setting": "locus YLR221C, strain rsa3, active compounds read low", "value": 0.919}, {"measurement": "normalized growth", "setting": "locus YLR258W, strain gsy2, active compounds read low", "value": 0.93}, {"measurement": "normalized growth", "setting": "locus YLR262C, strain YPT6 (second series), active compounds read low", "value": 0.898}, {"measurement": "normalized growth", "setting": "locus YLR320W, strain mms22, active compounds read low", "value": "0.798 (active)"}, {"measurement": "normalized growth", "setting": "locus YLR342W, strain FKS1, active compounds read low", "value": 0.964}, {"measurement": "normalized growth", "setting": "locus YLR357W, strain rsc2, active compounds read low", "value": "0.798 (active)"}, {"measurement": "normalized growth", "setting": "locus YLR370C, strain arc18, active compounds read low", "value": "0.81 (active)"}, {"measurement": "normalized growth", "setting": "locus YLR384C, strain iki3, active compounds read low", "value": 0.979}, {"measurement": "normalized growth", "setting": "locus YML120C, strain ndi1, active compounds read low", "value": 0.987}, {"measurement": "normalized growth", "setting": "locus YMR058W, strain fet3, active compounds read low", "value": "0.832 (active)"}, {"measurement": "normalized growth", "setting": "locus YMR125W, strain sto1, active compounds read low", "value": 0.951}, {"measurement": "normalized growth", "setting": "locus YMR129W, active compounds read low", "value": 0.963}, {"measurement": "normalized growth", "setting": "locus YMR205C, strain PFK2, active compounds read low", "value": "0.808 (active)"}, {"measurement": "normalized growth", "setting": "locus YMR231W, strain pep5, active compounds read low", "value": 0.982}, {"measurement": "normalized growth", "setting": "locus YNL071W, strain lat1, active compounds read low", "value": "0.695 (active)"}, {"measurement": "normalized growth", "setting": "locus YNL183C, strain NPR1, active compounds read low", "value": "0.516 (active)"}, {"measurement": "normalized growth", "setting": "locus YNL209W, strain ssb2, active compounds read low", "value": 0.974}, {"measurement": "normalized growth", "setting": "locus YNL248C, strain rpa49, active compounds read low", "value": 0.926}, {"measurement": "normalized growth", "setting": "locus YNL322C, strain KRE1 (second series), active compounds read low", "value": 0.97}, {"measurement": "normalized growth", "setting": "locus YNR049C, strain mso1, active compounds read low", "value": 0.941}, {"measurement": "normalized growth", "setting": "locus YOR001W, strain rrp6, active compounds read low", "value": 0.992}, {"measurement": "normalized growth", "setting": "locus YOR070C, strain gyp1, active compounds read low", "value": 0.961}, {"measurement": "normalized growth", "setting": "locus YOR080W, strain dia2, active compounds read low", "value": 0.968}, {"measurement": "normalized growth", "setting": "locus YOR083W, strain WHI5, active compounds read low", "value": 0.924}, {"measurement": "normalized growth", "setting": "locus YOR106W, strain vam3, active compounds read low", "value": "0.496 (active)"}, {"measurement": "normalized growth", "setting": "locus YOR231W, strain MKK1, active compounds read low", "value": "0.324 (active)"}, {"measurement": "normalized growth", "setting": "locus YOR265W, strain rbl2, active compounds read low", "value": 0.976}, {"measurement": "normalized growth", "setting": "locus YOR270C, strain vph1, active compounds read low", "value": "0.357 (active)"}, {"measurement": "normalized growth", "setting": "locus YOR290C, strain snf2, active compounds read low", "value": "0.722 (active)"}, {"measurement": "normalized growth", "setting": "locus YPL051W, strain arl3, active compounds read low", "value": "0.899 (active)"}, {"measurement": "normalized growth", "setting": "locus YPL078C, strain atp4, active compounds read low", "value": 0.96}, {"measurement": "normalized growth", "setting": "locus YPL106C, strain sse1, active compounds read low", "value": 0.931}, {"measurement": "normalized growth", "setting": "locus YPL240C, strain hsp82, active compounds read low", "value": 0.987}, {"measurement": "normalized growth", "setting": "locus YPL256C, strain CLN2, active compounds read low", "value": "0.474 (active)"}]}]}
